# This is a sample that favours compounds with a hit; in the whole collection about 19% have one here.
# Giardia kill = Giardia lamblia killing; 340,000 tested, 0.15% active; Giardia lamblia trophozoite viability; activity change, % at 7.66 µM, hits read low; AID 540267; in the data active = activity change below about -80%; inconclusive = between about -30% and that limit;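 note: parasites exposed to compound for two days anaerobically before the ATP read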
#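 Trophozoite viability was measured as ATP-dependent luminescence, read 15-30 min after reagent addition. Before that, parasites at 100 cells/well were exposed to compounds for 48 h, anaerobically, at 37 deg C.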
# ELG1 DNA repair = ELG1-dependent DNA repair inhibition; HEK293T ELG1-luciferase reporter, luminescence, 16 h; DNA damage induced by 5-fluorouridine; Potency, µM (top dose mostly 46.1 µM), inactives show at the highest dose activity change, negative = inhibition, hits mostly inhibitors; 330,000 tested, 2.3% active; note: potency is the fitted concentration of half-maximal effect; nearly all actives have a fitted effect of over 55% in size
#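 5-Fluorouridine DNA damage + compound/DMSO, 2,000 cells/well, 16 h, 37 °C/5% CO2. ONE-Glo, 30 min RT, luminescence. Readout = decrease in reporter signal.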
# TDP1 cell noCPT = qHTS for Inhibitors of human tyrosyl-DNA phosphodiesterase 1 (TDP1): qHTS in cells in absence of CPT; DT40 Tdp1-/- hTDP1 cells, no CPT, ATP luminescence, 48 h; Potency, µM (series often up to 46.2 µM), without a hit: at the highest dose activity change, negative = growth inhibition, usual class: inhibitors; 420,000 tested, 15% active; AID 686978, 2013; note: potency is the fitted concentration of half-maximal effect; nearly all actives have a fitted effect of over 55% in size
#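 Luminescent ATP content (CellTiter-Glo) served as the growth readout. Knockout chicken DT40 cells expressing human TDP1 were exposed to compounds without camptothecin for a minimum 48 hr at 37 °C.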
# TDP1 cell CPT = DT40-hTDP1 cell growth loss with CPT | chicken DT40 Tdp1-/-;hTDP1 cells + 20 nM CPT, ATP luminescence, 48 h | 420,000 tested, 12% active | AID 686979 | Potency, µM (titrated, usually from 46.2 µM), for the others: at the highest dose activity change, negative = growth inhibition, actives largely listed as inhibitors; note: potency is the fitted concentration of half-maximal effect; nearly all actives have a fitted effect of over 55% in size
#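 Cell growth measured by CellTiter-Glo luminescence after a minimum 48 h, 37 C compound exposure with 20 nM CPT in Tdp1-knockout DT40 cells stably expressing hTDP1, seeded 400/well; qHTS titration format.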
# TDP1 block = inhibitors of human tyrosyl-DNA phosphodiesterase TDP1; Q9NUW8; recombinant TDP1, AlphaScreen DNA substrate cleavage; 350,000 tested, 0.28% active; AID 485290; Potency, µM (highest dose often 130 µM), for inactives: at the top dose activity change, negative = inhibition, actives largely listed as inhibitors; note: potency is the fitted concentration of half-maximal effect; nearly all actives have a fitted effect of over 40% in size
# Target sequence (Q9NUW8 whole entry, looked up): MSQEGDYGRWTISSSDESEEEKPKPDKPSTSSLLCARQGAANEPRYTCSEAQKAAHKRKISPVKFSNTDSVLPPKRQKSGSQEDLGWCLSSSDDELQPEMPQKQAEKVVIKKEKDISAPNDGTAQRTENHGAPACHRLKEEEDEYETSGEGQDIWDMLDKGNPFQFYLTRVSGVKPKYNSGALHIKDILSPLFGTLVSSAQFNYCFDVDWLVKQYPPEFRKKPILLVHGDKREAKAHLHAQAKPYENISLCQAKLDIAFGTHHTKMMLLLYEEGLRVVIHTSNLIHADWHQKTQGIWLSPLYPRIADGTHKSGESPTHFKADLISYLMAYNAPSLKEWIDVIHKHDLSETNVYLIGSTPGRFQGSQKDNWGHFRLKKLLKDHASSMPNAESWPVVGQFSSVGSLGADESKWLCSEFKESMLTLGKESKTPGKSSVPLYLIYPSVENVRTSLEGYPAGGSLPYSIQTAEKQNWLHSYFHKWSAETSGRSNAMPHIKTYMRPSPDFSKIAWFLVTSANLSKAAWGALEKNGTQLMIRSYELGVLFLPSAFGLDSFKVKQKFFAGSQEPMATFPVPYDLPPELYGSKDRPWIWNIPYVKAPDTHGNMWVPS
#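 AlphaScreen read-out: signal falls as enzyme removes the 3' tyrosine-FITC from a 5'-biotinylated DNA oligo (15 nM, 5 min, RT). Enzyme was E. coli-made recombinant Tdp1 at 1 nM, exposed to compound for 15 min beforehand; beads 10 ug/ml, 10 min.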
# IL-1B inflam inh = inhibitors of inflammasome signaling (IL-1 beta secretion) | THP-1 LPS/ATP IL-1B secretion, AlphaLISA, 16 h; active compounds read low | activity change, % at 57.5 µM | 360,000 tested, 4.7% active; in the data active = activity change below about -50%; inconclusive = mostly about -30% to -49%
#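 THP-1 cells pretreated 1 hr with compounds (up to 57.5 uM final), then stimulated with LPS (250 ng/mL final) plus ATP (1.25 mM final); secreted IL-1B measured by AlphaLISA after 16 hr, decreased signal indicating inhibition.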
# The depositor's hits bear a star; i = inactive; u = inconclusive; x = no result given; [ ] = dose if it differs, or a comment. Unless noted, calls come from the whole dose curve; as a rule, active = well fitted curve in the direction sought with a large enough effect; inconclusive = small, poorly fitted or top-dose-only effect, or another doubt; inactive = no such curve, though single readings can be large; an effect the other way counts as inactive or inconclusive. % is set by controls: 0 for no effect and ±100 for the full control effect.
SMILES,Giardia kill,ELG1 DNA repair,TDP1 cell noCPT,TDP1 cell CPT,TDP1 block,IL-1B inflam inh
CCc1nc2c(OCc3ccc(OC(F)F)cc3)cccn2c1N(C)C(=O)c1ccco1,x,x,u,u,x,-12.8
Cc1cccnc1NC(=O)Nc1cccc(F)c1,x,x,-19.0%,-7.5%,x,-0.2
CCc1cccc2c1NC1(CCCC1)CC2C (stereo unspecified),-12.1,10.8%,20.6µM*,u,7.2%,33.5
COc1cc2nc(N(C)CCCNC(=O)[C@@H]3CCCO3)nc(N)c2cc1OC,x,x,x,x,6.4%[56.1 µM],x
COc1ccc(NC(=O)Nc2nnc(N3CCCCCC3)s2)cc1,x,x,u,u,5.7%,x
COC(=O)c1ccccc1NC(=O)Cn1c(=O)n(-c2cccc(OC)c2)c(=O)c2c(C)c(C(=O)N(C)C)sc21,x,x,2.4%,-6.3%,1.5%,x
COc1ccc(NC(=O)N(Cc2cc3cc(C)ccc3[nH]c2=O)CC2CCCO2)cc1 (stereo unspecified),-10.0,u,u,18.4µM*,1.9%,u
COc1cc(/C=N/NC(=O)c2cc(-c3ccccc3)nc3ccccc23)cc(OC)c1O,-5.1,u,u,u,x,28.8
COc1ccccc1CN1CCC2(CC1)CCN(C(=O)c1cccc(F)c1)CC2,x,x,1.1%,-3.2%,x,x
COc1ccc(C(=O)NCCn2cc(SCC(=O)Nc3nnc(C)s3)c3ccccc32)cc1,-3.7,x,u,u,x,-13.0
COc1cccc(C(O)c2nc(-c3cccc(C(C)C)c3)cs2)c1 (stereo unspecified),x,x,u,u,x,0.0
COc1ccc(CC(=O)NNC(=O)COc2ccc(Cl)cc2C)cc1S(=O)(=O)N1CCOCC1,-6.9,u,u,u,-0.1%,0.0
CCCCn1c(N)c(N(CC)C(=O)Cc2ccc(S(=O)(=O)N3CCOCC3)s2)c(=O)[nH]c1=O,3.6,0.0%,-16.2%,1.5%,x,5.5
C=CCn1cc(C(=O)c2cc(Br)ccc2O)cc(C#N)c1=O,-6.1,u,u,18.4µM*,5.0%,-9.3
COc1cc(C)c(N(C(C)=O)c2ccccc2)c(C)c1,2.2,u,-29.6%,-13.3%,0.0%,4.6
COc1ccc(NC(=O)[C@@H]2CCCN2C(=O)[C@@H]2Cc3ccccc3CN2C(=O)OC(C)(C)C)cc1,-8.5,11.2%,23.1µM*,-21.8%,7.5%,-2.0
Cn1c(NCC(O)c2ccccc2)nc2c1c(=O)n(Cc1ccc(Cl)c(Cl)c1)c(=O)n2C (stereo unspecified),-17.8,x,20.6µM*,20.6µM*,x,-66.5*
Cc1ccc(CN2CN(S(=O)(=O)c3cccs3)c3nc4ccccc4nc32)cc1,2.6,u,20.6µM*,16.4µM*,4.9%,-20.7
CN(C)C(=O)CCc1ccc2c3c([nH]c2c1)[C@]1(CCC2CCCC2)[C@@H](C(=O)N2CCOCC2)C[C@H](CC(=O)NCCC2=CCCCC2)C(=O)N1CC3,-23.4,-16.0%,23.1µM*,23.1µM*,0.5%[56.1 µM],21.2
Cc1ccc(N2CC(C(=O)Nc3cccnc3)CC2=O)cc1C (stereo unspecified),1.7,9.6%,u,13.3%,x,25.6
Cn1c(-c2cccc(OCc3ccccc3)c2)nc2c1c(=O)[nH]c(=O)n2Cc1ccccc1,10.6,u,16.4µM*,20.6µM*,8.8%,8.9
COC(=O)c1ccc(NC(=S)NC(=O)c2c(-c3ccccc3)noc2C)cc1,13.9,u,-3.8%,13.6%,2.9%,3.9
CCCCc1c(-c2cccc(F)c2)ncn1CCc1ccccc1OC,x,x,20.6µM*,20.6µM*,x,-74.2*
O=C(C[C@H]1C[C@H](C(=O)N2CCOCC2)[C@@]2(CCC3CCCC3)c3[nH]c4ccc(Cl)cc4c3CCN2C1=O)NCCc1ccccn1,-15.0,14.2%,16.4µM*,16.4µM*,0.3%[56.1 µM],-10.9
Cc1c(O)c(=O)ccn1Cc1ccccc1,-5.1,u,18.4µM*,23.1µM*,6.9%[21 µM],90.8
SMILES,Giardia kill,ELG1 DNA repair,TDP1 cell noCPT,TDP1 cell CPT,TDP1 block,IL-1B inflam inh
COc1ccc(-c2csc(NC(=O)Cc3ccccc3F)n2)c(OC)c1,11.1,u,u,u,x,-60.5*
CCOc1ccccc1OCCCC(=O)N1CCN(S(=O)(=O)c2ccc(C)cc2C)CC1,-27.2,u,-57.2%,20.6µM*,-0.2%,0.0
OCC1OC(n2cnc3c(NCc4ccco4)ncnc32)C(O)C1O (stereo unspecified),14.4,x,2.06µM*,2.31µM*,3.2%,u
Cn1cnc2c(SCc3ccccc3)ncnc21,-26.1,x,-6.6%,-4.2%,x,-10.7
CCCCOC(=O)n1c(SCC(=O)N(CC)CC)nc2ccccc21,7.8,u,u,20.6µM*,5.5%,-19.9
COc1ccc(C(O)(C(C)C)C(CN2CCOCC2)c2ccc(Cl)cc2)cc1 (stereo unspecified),-2.9,-28.4%,18.4µM*,u,x,-17.1
CCc1ccc(/C(C)=N/NS(=O)(=O)c2ccc(OC)cc2)s1,2.3,0.5%,-6.5%,-23.5%,4.6%,34.7
Cc1ccc(S(=O)(=O)N2CC3(O)CN(C(=O)OC(C)C)N(C(=O)OC(C)C)CC3(OC(=O)NCC3CCCCC3)C2)cc1 (stereo unspecified),x,x,u,16.4µM*,x,u
Cc1ccccc1OCC(O)Cn1c2ccccc2c2ccccc21 (stereo unspecified),-11.4,36.1%,u,u,0.0%,-84.9*
Cc1cc(C)c(CN2CCC3(CCC(CNC(=O)c4ccn(C)n4)O3)CC2)cc1C (stereo unspecified),x,x,-21.4%,-18.6%,x,x
C=CCC[C@@H](Cc1ccc(F)cc1)C(=O)OCCNC(=O)[C@@H](CC=C)CC(=O)N[C@H](CO)Cc1ccccc1,-19.3,u,u,20.6µM*,1.7%,2.5
CCc1ccc(N(C(=O)c2ccco2)C(C(=O)NC2CCCC2)c2ccco2)cc1 (stereo unspecified),3.7,x,16.4µM*,u,x,u
CCN1CCN(CC2COc3ccccc3O2)CC1 (stereo unspecified),-8.9,u,13.0%,2.1%,x,7.3
